{
  "source": "PubChem BioAssay AID463254",
  "about": "(National Center for Advancing Translational Sciences (NCATS), 2010)",
  "note": "The campaign covered roughly 330,000 compounds. About 40 (0.01%) were called active. Entries that show only a call come without a potency. Calls follow the shape of the dose curve; as a rule, active = well fitted inhibition curve with a large enough effect; inconclusive = small, poorly fitted or top-dose-only effect, or effect the other way; inactive = flat fitted curve, though single readings scatter. This excerpt belongs to a sample that is enriched for actives. Potency is read from the fitted curve at half-maximal effect.",
  "data": [
    {"target": "Ubiquitin carboxyl-terminal hydrolase 2 (Homo sapiens) (UniProt O75604)", "sequence (O75604 whole entry, looked up)": "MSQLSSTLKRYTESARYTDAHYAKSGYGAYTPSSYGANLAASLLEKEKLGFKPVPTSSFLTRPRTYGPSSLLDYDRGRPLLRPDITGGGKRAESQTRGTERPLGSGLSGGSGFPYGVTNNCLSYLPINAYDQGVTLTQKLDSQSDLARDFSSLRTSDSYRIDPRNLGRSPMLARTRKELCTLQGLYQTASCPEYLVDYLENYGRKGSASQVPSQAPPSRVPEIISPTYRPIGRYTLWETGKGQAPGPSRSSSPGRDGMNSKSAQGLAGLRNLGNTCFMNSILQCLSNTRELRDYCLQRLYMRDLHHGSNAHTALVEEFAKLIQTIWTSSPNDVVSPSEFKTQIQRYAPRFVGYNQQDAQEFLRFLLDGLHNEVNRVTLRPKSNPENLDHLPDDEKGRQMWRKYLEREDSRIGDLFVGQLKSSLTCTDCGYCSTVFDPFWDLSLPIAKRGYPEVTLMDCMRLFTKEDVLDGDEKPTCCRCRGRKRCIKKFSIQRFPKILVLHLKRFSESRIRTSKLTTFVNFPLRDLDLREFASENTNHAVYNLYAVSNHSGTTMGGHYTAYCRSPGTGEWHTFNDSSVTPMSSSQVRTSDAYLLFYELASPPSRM", "experiment": "qHTS Assay for Inhibitors of Ubiquitin-specific Protease USP2a Using CHOP2 as the Reporter", "details": "USP2 core, Ub-CHOP2 coupled fluorogenic reporter, 485/531; series mostly up to 38.3 µM", "from_the_text": "NIH Molecular Libraries Screening Centers Network [MLSCN] NIH Chemical Genomics Center [NCGC] MLSCN Grant: XO1-MH079852-01 PI Name: Nicholson, Ben. Progenra Inc, Malvern, PA NCGC Assay Overview: Homeostasis of cellular proteins is maintained through a combination of synthesis and degradation. The pathway that accounts for the majority of protein degradation is the ubiquitin-proteasomal pathway. Ubiquitin (Ub) is highly conserved in all cells and the generation of a multi-Ub chain typically targets proteins for degradation by the proteasome. However, ubiquitination is highly reversible and dynamic. Deubiquitination, the reverse process, is catalyzed through the action of enzymes referred to as isopeptidases or deubiquitinating enzymes (DUBs). This group of enzymes is collectively responsible for maintaining adequate pools of free ubiquitin and regulating the ubiquitination status of cellular proteins. The class of DUBs referred to as the ubiquitin-specific proteases (USP) family functions endoproteolytically to cleave Ub chains from a wide range of protein substrates. USP2a deubiquitinates fatty acid synthase (FASN) which has recently been identified as an emerging oncology target. To identify inhibitors of USP2a a cell-free assay was employed. […] The reporter enzyme chosen is an enterokinase called CHOP2, which is activated when the Ub is cleaved by USP2. The free and now activated reporter can subsequently act on its reporter substrate. Thus, this coupled assay gives a fluorescent read-out at excitation/emission wavelengths of 485/531. The assay was developed by Progenra, Inc. and has been licensed for sale by LifeSensors, Inc. as Ub-CHOP2-Reporter-Kit (#PR1101).\nNCGC Assay Protocol Summary: The assay buffer, prepared fresh at the day of the assay, contains 20mM Tris-HCl pH 8.0, 2mM CaCl2, 2mM beta-Mercaptoethanol, 0.05% CHAPS. 3ul of 20nM (10nM final) USP2 core, which is stored on ice, is dispensed into a medium-binding black solid Kalypsys 1,536 well plate using the Kalypsys dispenser. The assay plate is then pinned with 23nL compound with the Kalypsys pintool in columns 5-48. The controls are pinned as follows: column 1 two-fold dilutions of 2M NEM in duplicate; column 2 2M NEM (final concentration 38.2mM); column 3&4 DMSO. The assay plate is incubated at RT for 30min. Subsequently, 1.5uL of 100nM (25nM final) Ub-CHOP2 and 1.5uL of 100nM (25nM final) Reporter Substrate (both stored on ice and protected from light) were dispensed into the plate using the Kalypsys dispenser. Plates were read after 60min RT incubation on a ViewLux (Perkin Elmer) plate reader using the following wavelengths Ex 485nm /Em 531nm. Data were normalized to the to AC100 inhibition (NEM). Concentration-response curves were fitted to the normalized data and the concentration-response curves were then classified based on curve quality (r2), response magnitude and degree of measured activity. The time zero reading was used to flag fluorescence artifacts. Keywords: ubiquitination, deubiquitination, proteases, profluorescent, MLSMR, MLPCN, NIH Roadmap, qHTS, NCGC", "values": [
      {"smiles": "O=C(OCC1O[C@@H](OC(=O)c2cc(O)c(O)c(O)c2)[C@@H](OC(=O)c2cc(O)c(O)c(O)c2)[C@@H](OC(=O)c2cc(O)c(O)c(O)c2)[C@@H]1OC(=O)c1cc(O)c(O)c(O)c1)c1cc(O)c(O)c(O)c1", "note": "(stereo not given in full)", "Potency": "6.31 µM (active)"},
      {"smiles": "CC(C)(C)[C@]1(O)C[C@@H]2OC(=O)C[C@@]23C(=O)O[C@@H]2OC(=O)[C@H](O)[C@]213", "Potency": "inactive"},
      {"smiles": "Cc1ccnc(-n2c(C)cc(/C=C3\\C(=O)NC(=S)N(C)C3=O)c2C)c1", "Potency": "inactive"},
      {"smiles": "NC(=O)Cn1cc(C(=O)c2ccccc2F)c2ccccc21", "Potency": "inactive"},
      {"smiles": "CC12CN3CC(C)(CN(C1)C3c1cccs1)C2", "note": "(stereo not given)", "Potency": "inactive"}
    ]}
  ]
}
